PubChem BioAssay (NCATS)
Active and inactive are the calls of the source. Calls come from the whole dose curve; as a rule, active = well fitted activation curve with a large enough effect; inconclusive = small, poorly fitted or top-dose-only effect; inactive = no such curve, though single readings can be large or run the other way.

What follows are compounds tested against Cytochrome P450 3A4 (Homo sapiens) (UniProt P08684) (assay: qHTS Assay for Activators of Cytochrome P450 3A4 (AID 885; note: nearly all actives have a fitted effect of over 65% in size)). Conditions: recombinant CYP3A4, Luciferin-PPXE luminescence, 60 min; series mostly up to 57.1 µM.
In short: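 Using 20nM recombinant human CYP3A4 in potassium phosphate (200mM), substrate Luciferin-PPXE at 25uM, luminescent luciferin detection followed a 60-min RT NADPH reaction; data scaled to 57 uM ketoconazole.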

Sequence of Cytochrome P450 3A4 (Homo sapiens) (P08684 whole entry, looked up): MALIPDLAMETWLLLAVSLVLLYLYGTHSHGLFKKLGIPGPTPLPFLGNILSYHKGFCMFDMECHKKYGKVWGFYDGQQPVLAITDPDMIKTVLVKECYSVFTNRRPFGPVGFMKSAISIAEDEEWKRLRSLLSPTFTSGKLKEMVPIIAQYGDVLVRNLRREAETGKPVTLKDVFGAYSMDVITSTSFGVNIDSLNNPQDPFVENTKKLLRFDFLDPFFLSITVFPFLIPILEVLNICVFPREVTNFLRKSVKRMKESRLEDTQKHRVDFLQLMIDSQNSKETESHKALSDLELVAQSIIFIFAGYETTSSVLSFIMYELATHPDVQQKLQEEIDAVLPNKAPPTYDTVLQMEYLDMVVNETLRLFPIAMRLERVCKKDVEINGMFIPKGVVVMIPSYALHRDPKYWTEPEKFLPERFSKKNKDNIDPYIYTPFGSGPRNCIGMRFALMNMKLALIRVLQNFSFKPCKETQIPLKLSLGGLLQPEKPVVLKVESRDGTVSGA

Potency, inactive:
CC1(C)CC[C@]2(C(=O)O)C(O)C[C@@]3(C)C(=CCC4[C@@]5(C)CCC(O)C(C)(C)C5CC[C@@]43C)C2C1 (some centres not stated)
CCC1CN2CCc3cc(OC)c(OC)cc3C2CC1CC1NCCc2cc(OC)c(OC)cc21 (configuration not stated)
COc1cc(C2c3cc4c(cc3C(O)[C@H]3COC(=O)C23)OCO4)cc(OC)c1OC (some centres not stated)
C=CC(C1=CC(=O)C(OC)=C(OC)C1=O)c1ccccc1 (configuration not stated)
CNC1CCC(c2ccc(Cl)c(Cl)c2)c2ccccc21 (configuration not stated)

Activity change, positive = activation, inactive:
C/C=C/OC(=O)NC(c1ccccc1)[C@]1(C(C)=O)CCCC1=O (some centres not stated) -53.9% [at 11.4 µM]
COc1ccc(OC)c(-c2ccccc2/C=N/NS(=O)(=O)c2ccc(C)cc2)c1 -59.9% [at 11.4 µM]
COC(=O)C(/C=C/C(C)Cc1cc(Br)cc(OCc2ccccc2)c1OC)OCc1ccccc1 (configuration not stated) -50.4% [at 11.4 µM]
C/C(CCN1CCc2nc(-c3ccccc3)c(-c3ccccc3)cc2C1)=N\O[C@@H](C)c1cc(-c2c(C)cc(C)cc2C)no1 -63.5% [at 11.4 µM]
CC1CCC2C(=O)N3C(CCC(C)[C@H]3c3cccc(N4CCCC4=O)c3)C(=O)N2C1c1cccc(N2CCCC2=O)c1 (some centres not stated) -53.3% [at 11.4 µM]
C[C@@H]1/C=C\CC(=O)OC[C@H](C)C(=O)N[C@@H](Cc2ccccc2)C(=O)OC1 -37.2% [at 11.4 µM]
CCCNC(=O)OC[C@@H]1O[C@H](CCON=C(C)C)C=C[C@@H]1Oc1ccc(OC)cc1 -58.2% [at 11.4 µM]
